Results as given in PubChem BioAssay AID651958 (The Scripps Research Institute Molecular Screening Center, 2012).
About 2,000 (0.54%) of roughly 370,000 compounds were called active. Shown is part of a subset that was picked to be rich in actives. Values without a mark were called inactive. No stated cut-off is given here; in the data, active means inhibition above about 30%; inactive means the rest.

These molecules were tested on Crimean-Congo hemorrhagic fever virus L polyprotein viral ovarian tumor (vOTU) protease domain (assay: CCHFV vOTU protease inhibitors, primary screen, biochemical, Pep-AMC substrate, fluorescence (AID 651958; further: 0% = vehicle wells with enzyme and 100% = no enzyme wells)). Details: at 11.5 µM, stronger effect = higher value.

| Structure (SMILES) | inhibition |
| --- | --- |
| CN1OC[C@@H]2CN(C(=O)c3cccnc3)[C@H](c3ccc(N4CCCCC4)cc3)C[C@@H]21 | -0.01% |
| CCOC(=O)c1ccc(Nc2cc3ccccc3c(=O)[nH]2)cc1 | 94.2% (active) |
| CSCC(=O)N1CCCC(C(=O)c2cc(F)ccc2F)C1 (stereo not drawn) | -7.31% |
| Cc1ccc(C(C(=O)NC2CCCC2)N(Cc2ccco2)C(=O)CCC(=O)Nc2ccccn2)cc1 (stereo not drawn) | 3.43% |
| O=C1[C@@H](c2ccccc2)[C@@H](c2ccccc2)N1c1ccccc1 | -7.47% |
| CC1=C(C(=O)N2CCOCC2)CC(CC(=O)NCC2CCCCC2)C(=O)N1Cc1ccc(F)cc1 (stereo not drawn) | 14% |
| COc1cc(NC(=S)N2CCCC(C)C2)c(OC)cc1Cl (stereo not drawn) | 7.18% |
| CCCCC(=O)N(C)c1c(CC)nc2c(OCc3ccc(Cl)cc3Cl)cccn12 | 28.5% |
| CC1=C2C(=O)C3C(CC=C4CC(OC5OC(O)C(O)C(O)C5CO)CCC43C)C2CCC12OC1CC(C)CNC1C2C (stereo not drawn) | -3.46% |
| Cc1ccc2c(c1)C(c1ccccc1)N(C(=O)c1ccc(S(=O)(=O)N3CCOCC3)cc1)CC(=O)N2 (stereo not drawn) | -6.16% |
| CCOC1=C2CN(S(=O)(=O)c3ccc(C)cc3)[C@H](c3cccs3)C[C@H]2[C@H]2C(=O)N(c3ccccc3)C(=O)[C@H]2C1 | -5.03% |
| c1ccc(N2Cc3ccccc3-n3nncc3C2)nc1 | -2.36% |
| Cc1cccc(N)c1SC1CCCCC1O (stereo not drawn) | -10% |
| COc1ccc(C2c3[nH]c4ccccc4c3C[C@H]3C(=O)N(CC(C)C)CC(=O)N23)c(OC)c1 (stereo partly drawn) | -0.95% |
| CCCCCCN1C[C@@H](O)[C@H](n2cc(COC(=O)c3ccccc3)nn2)C[C@@H]1c1ccc(Cl)cc1 | -5.93% |
| CC(C)c1c(CN(C)C(C)Cc2ccccc2)n(C)n(-c2ccccc2)c1=O (stereo not drawn) | 3.82% |
| COc1ccc(NC(=O)NN2CCN(C)CC2)c(OC)c1 | 4.34% |
| O=C(N/N=C/c1ccc(O)c(O)c1)C1c2ccccc2Oc2ccccc21 | 4.82% |
| CC(=O)Nc1ccc(NC(=O)CSc2nnnn2-c2ccccc2F)cc1 | 2.7% |
| Cc1nnc(NC(=O)Nc2ccc(Cl)c(Cl)c2)s1 | 43.4% (active) |
| CCCn1nc(Oc2nc(NC(C)C)nc(N(C)C)n2)ccc1=O | -1.37% |
| CCOc1ccccc1NC(=O)c1cc(S(=O)(=O)N2CCC3(CC2)OCCO3)ccc1F | -13.4% |

| Structure (SMILES) | inhibition |
| --- | --- |
| CCN(C[C@H]1N[C@@](CC)(C(=O)OC)[C@H]2C(=O)N(Cc3ccccc3)C(=O)[C@@H]12)S(=O)(=O)c1ccc(C(F)(F)F)cc1 | 29.7% (active) |
| CCOC(=O)N/N=C1\CC(C)S(=O)(=O)c2ccc(Cl)cc21 (stereo not drawn) | -1.67% |
| O=C(OC(C(=O)NC1CCCC1)c1ccc(F)cc1)c1ccno1 (stereo not drawn) | -21.1% |
| Cc1ccc(C(=O)CN2C(=O)NC3(CCc4ccccc43)C2=O)c(C)c1 (stereo not drawn) | -4.9% |
| O=C(NC1CC1)C1=C[C@H](c2coc3ccccc3c2=O)C[C@H](OCCCCO)O1 | -2.05% |
| N#C/C(=C\c1ccccc1)c1n[nH]c(Cn2cncn2)n1 | 4.11% |
| O=C(/C=C/c1cccs1)c1cc(Cl)ccc1OC(=O)N1CCOCC1 | 10.7% |
| Cc1ccc(S(=O)(=O)N2CCC(=O)N([C@H](COCc3ccccc3)Cc3ccccc3)CC2)cc1 | 4.4% |
| Cc1ccc(-n2c(SCC(=O)Nc3cccc4ccccc34)nnc2-c2ccco2)cc1 | 7.16% |
| N#CC1=C(N)Oc2c(c(=O)oc3ccccc23)C1c1ccccc1OC(=O)c1cccs1 (stereo not drawn) | 2.95% |
| CC1(C)S[C@@H]2[C@H](NC(=O)COc3ccccc3)C(=O)N2C1C(=O)OCc1ccccc1 (stereo partly drawn) | 3.3% |
| CCN(CC)c1ccc(NC(=O)CN2C(=O)NC3(CCc4ccccc43)C2=O)cc1 (stereo not drawn) | -2.95% |
| COc1ccccc1CNS(=O)(=O)c1cc2c3c(c1)CCC(=O)N3CCC2 | 31.9% (active) |
| O=C1Nc2ccc([N+](=O)[O-])cc2C1=Nc1cccc(CO)c1 | 58.7% (active) |
| COc1cccc(NC(=O)CS(=O)(=O)c2cn(CC(=O)N3CCOCC3)c3ccccc23)c1 | 6.34% |
| CC(C)(C)OC(=O)NC(Cc1ccccc1)C(=O)NC(CSC1CCCCO1)C(=O)NN (stereo not drawn) | -4.89% |
| CC(=O)N1CCN(c2ccc(NCc3ccc(C(C)C)cc3)cc2)CC1 | 34.2% (active) |
| Cc1cccc(C)c1NC(=O)CNC(=O)Cc1ccc(Br)cc1 | -10.5% |
| CCC(C)(C)NC(=O)C(c1ccc(O)cc1)N(Cc1ccco1)C(=O)CCC(=O)Nc1ccccn1 (stereo not drawn) | 0.91% |
| CCN(CC)P(=O)(Oc1cccc(C)c1)N(CC)CC | 32.4% (active) |
| COc1ccc(C(=O)COC(=O)c2ccc([N+](=O)[O-])s2)cc1OC | 34.1% (active) |
| Cc1cc2nc(SCCN3CCOCC3)[nH]c2cc1C | 3.87% |

| Structure (SMILES) | inhibition |
| --- | --- |
| COP(=O)(Sc1ccccc1)C(Cc1ccccc1)NC(=O)OCc1ccccc1 (stereo not drawn) | 3.36% |
| Cc1oc2c(c1C(=O)N1CCOCC1)C(=O)c1ccccc1C2=O | 70.8% (active) |
| CC1CCCN(c2ccc(C(=O)NCCc3ccccc3)cn2)C1 (stereo not drawn) | -7.43% |
| CCCc1ccc(-c2c(C)sc(NC(=O)c3ccnn3C)c2C#N)cc1 | 13% |
| CC(C)(C)NC(=O)CN(C(=O)c1csnn1)c1ccccc1-c1ccccc1 | -7.68% |
| Cn1c(=NC(=O)c2cnccn2)sc2ccccc21 | 36.4% (active) |
| COCCn1c(=O)[nH]c(=O)c2cc(C(=O)c3cc(OC)ccc3O)cnc21 | 16.3% |
| Cc1ccc(CSc2nc(-c3ccccc3)c(C#N)c(=O)[nH]2)cc1 | 39.9% (active) |
| CC1(Cc2cccc(C#N)c2)C(=O)Nc2ccc(-c3cccc(C(F)(F)F)c3)cc21 (stereo not drawn) | 21.6% |
| CCN1CCN(CC(=O)c2cc(OC)c(OC)c(OC)c2)CC1 | -2.49% |
| N[C@@H](Cc1ccccc1)C(=O)N1CCOCC1 | -2.24% |
| CC(=O)NS(=O)(=O)c1ccccc1 | -12.3% |
| O=S(=O)(Nc1ccc2[nH]ncc2c1)c1ccccc1Cl | -2.37% |
| Cc1nn(CCCC(=O)NCc2ccccc2Cl)c(=O)c2nccn12 | 3.6% |
| Cc1cc(C)c2c(=O)[nH]c(SCC(=O)Nc3ccc(Br)cc3)nc2n1 | 36% (active) |
| COc1ccc(C(=O)OCC(=O)c2ccc(Cl)s2)c(OC)c1OC | 7.84% |
| COc1ccc(CN2CCC(C)(Oc3cccc(F)c3)C2)c2ccccc12 (stereo not drawn) | 10% |
| Cc1noc(C)c1S(=O)(=O)Nc1ccc(C(=O)O)cc1 | 7.91% |
| O=C(c1ccc(F)cc1)N1CCC(C(=O)N2CCN(S(=O)(=O)c3ccccc3Br)CC2)CC1 | -5.29% |
| COc1ccc(C(=O)N2CCCC(C(=O)c3ccccc3OC)C2)cc1OC (stereo not drawn) | 4.28% |
| CCOC(=O)N1CCC(c2cc(=O)n(-c3ccccc3)[nH]2)CC1 | 71.1% (active) |
| COc1ccc2c(c1)c(=Cc1ccc(N(C)C)cc1)c1cc(-c3ccccc3)[n+](C)n12 | 55.6% (active) |

| Structure (SMILES) | inhibition |
| --- | --- |
| CCn1c(SCC(=O)NC2=NCCS2)nnc1C(C)NC(=O)c1ccccc1F (stereo not drawn) | 0.18% |
| CCCNC(=S)N1CCC(NC(=O)C23CC4CC(CC(C4)C2)C3)CC1 | -4.34% |
| CCC1=NN(C(=O)Cc2ccc([N+](=O)[O-])cc2)C(O)(c2ccc(Br)cc2)C1 (stereo not drawn) | -9.95% |
| CCCCNS(=O)(=O)c1ccc2nc(SCC(=O)Nc3cc(C)cc(C)c3)[nH]c2c1 | 4.67% |
| CN(C)C(=O)c1ccc2c(c1)C1C3CCC(C3)C1C(c1ccccc1)N2 (stereo not drawn) | 5.37% |
| CC(C)[C@H](NC(=O)N1CCn2c1nc1ccccc12)C(=O)NCCc1ccccc1 | 25.4% |
| O=C(COc1ccc(Cl)cc1)N1CCN(c2cccc(C(F)(F)F)c2)CC1 | 32.4% (active) |
| COc1ccc(C(C#N)N2N=C(C)CC2(C)C)cc1 (stereo not drawn) | 4.09% |
| NS(=O)(=O)c1ccc(CCNC(=O)c2ccc(Cl)cc2[N+](=O)[O-])cc1 | 2.43% |
| CCOc1ccc(NC(=O)CCCCCN2C(=O)[C@@H]3Cc4ccccc4CN3C2=O)cc1 | 13.7% |
| Cc1cc(C)nc(-n2ncc3c2CC(c2ccc(C(C)C)cc2)CC3=O)n1 (stereo not drawn) | 2.76% |
| Cc1oc2c(F)c(F)c(F)c(F)c2c1S(=O)(=O)Nc1cccc(C(F)(F)F)c1 | 43.8% (active) |
| Oc1ccc(N=Cc2c(O)ccc3ccccc23)cc1 | 63.1% (active) |
| Cc1cccc(N(C(=O)c2sc(C)nc2C)C(C(=O)NCC2CCCO2)c2ccccc2)c1 (stereo not drawn) | -8.32% |
| Cc1ccc(NS(=O)(=O)c2ccc3c(c2)n(C)c(=O)c(=O)n3C)c(C)c1 | 9.52% |
| O=C(CCl)N(Cc1cccc([N+](=O)[O-])c1)c1cccc(Cl)c1 | 0.95% |
| Cc1ccc(C2(C(F)(F)F)N=C3Sc4cc(C)cc(C)c4N3C(=O)N2)cc1 (stereo not drawn) | -15.2% |
| CCCCC[C@@H]1C=C(C(=O)OCC)[C@H](c2ccccc2)N1S(=O)(=O)c1ccc(C)cc1 | 11% |
| COC(=O)c1ccccc1N=Nc1c(C)[nH][nH]c1=O | -9.29% |
| Cc1ccc(S(=O)(=O)NC2CCCCCC2)cc1C(N)=O | -2.9% |
| CCOc1ccc(C2C(C#N)=C(N)N(N(C)C)C3=C2C(=O)CCC3)cc1 (stereo not drawn) | 16.2% |
| O=C(NCc1ccc(F)cc1)c1cc(C2CCCCN2C(=O)c2cccs2)on1 (stereo not drawn) | -3.47% |
